Data on 13 compounds can be found in PubChem BioAssay (NCI).

Holding throughout (assay): NCI-60 one-dose screen, 48 h (100 = growth as untreated, 0 = no growth, -100 = all killed)
Holding throughout (details): 10 µM unless noted

The subject of assay [1] is NCI-H23 lung.
In assay [2] the test system is NCI-H226 lung.
Assay [3] concerns NCI-H322M lung.
The test system of assay [4] is HOP-62 NSCLC.
For assay [5], the system named is NCI-H460 lung.
For assay [6], the system named is HOP-92 NSCLC.
Assay [7] relates to NCI-H522 lung.
In assay [8] the test system is A549/ATCC NSCLC.
Assay [9] has as its system 786-0 renal.
Assay [10] concerns COLO 205 colon.

This is part of a sample that, as a whole, favours compounds with a hit. Of some 83,000 tested, about 20% had one in any assay.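 In brief: 96-well plates, 48 h treatment, single concentration, percent growth endpoint.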 Values without a mark were called inactive. Active and inactive are the calls of the source. How the source made its calls: active means growth percent below 10; inactive means the rest.

`COc1ccc2c(c1)c(-c1nc(-c3cn(C)c4ncccc34)cs1)cn2CCCCN1CCCCC1`: the growth was 15.3% in [1]; 56.6% in [2]; -31.4% (active) in assay [3]; -78.5% (active) in [4]; -61.2% (active) in [5]; 50.3% in assay [6]. For the same compound, the growth in assay [7] was -61.7% (active); in assay [8], -56.4% (active); in assay [9] it was -90.8% (active); in [10] it was -71.7% (active).

`C[C@]12CC[C@H]3[C@@H](CC4SC(N)=NC45C/C(=N/NC(N)=O)CC[C@]35C)[C@@H]1CCC2=O` (stereo partly drawn): the growth in assay [1] is -44.3% (active); in assay [2], 108%; in [3] it was 52.4%; in assay [4], 75.5%; in [5], -38.7% (active); in assay [6], 46.6%. Further, the growth is -18.6% (active) in [7], 0.923% (active) in [8], -9.65% (active) in [9] and 35% in assay [10].

As to `CC(C)=CCc1c(O)c(C(=O)CC(C)C)c(O)c2c(-c3ccccc3)cc(=O)oc12`, the growth was 26.8% in assay [1]; 47.4% in [2]; 63.2% in assay [3]; 84.2% in assay [4]; 27.9% in assay [5]; -13.2% (active) in [6]. The growth was 31.5% in assay [7], 54.6% in [8], 66.2% in assay [9] and 83.1% in assay [10].

As to `Cn1cc(-c2csc(-c3cn(CCN4CCOCC4)c4ccc(F)cc34)n2)c2cccnc21`, the growth in assay [1] is 22.5%; in assay [2], 16.6%; in assay [3] it was 73.3%; in assay [4], 8.52% (active); in [5], 44.6%; in assay [6] it was 27.2%. The growth in assay [7] is -0.645% (active); in [8], 22.5%; in assay [9], 56.3%; in assay [10] it was 15.9%.

Take `COc1cccc(/C=C/[N+](=O)[O-])c1`: the growth in assay [1] is 43.3%; in [2], 65.2%; in assay [3] it was 88.8%; in assay [4] it was 89.9%; in [5], 100%; in [6], 78.9%. Moreover, the growth in assay [7] is 63.2%; in assay [8], 61.2%; in assay [9], 54.6%; in assay [10], 19.5%.

For `Cn1cc(C=O)c2nccnc21`, the growth in [1] was 94.9%; in [2], 120%; in assay [3], 123%; in assay [4], 113%; in [5] it was 104%; in assay [6], 82%. Besides, the growth is 78.2% in assay [7], 96.8% in assay [8], 119% in assay [9] and 109% in assay [10].

Take `CCCCCCCCCCCCCCCCCCOc1ccccc1COP(=O)(O)OOCC[N+](C)(C)C`: the growth in assay [1] is 1.55% (active); in assay [2] it was 42%; in assay [3], 87.6%; in [4], 3.04% (active); in assay [5], 37.1%; in [6], -27.7% (active). Further, the growth in assay [7] is 21%; in assay [8] it was 35.1%; in [9], 9.57% (active); in assay [10], -30.3% (active).

For `C=CCCCN=C=S`, the growth in assay [1] is 82%; in assay [2], 94.9%; in assay [3], 80.7%; in assay [4], 76.1%; in [5] it was 47.9%; in assay [6] it was 92%. In addition, the growth was 38% in [7], 75.2% in assay [8], 93.4% in assay [9] and 91.2% in assay [10].

For `O=C1Nc2ccccc2C2c3cccn3-c3ccccc3CN12` (stereo not drawn), the growth in [1] is 70.6%; in assay [2] it was 78.2%; in assay [3] it was 91.5%; in assay [4], 34.5%; in assay [5] it was 43.7%; in [6], 29.7%. In addition, the growth is -7.83% (active) in assay [7], 34.4% in [8], 66.3% in assay [9] and 39.5% in [10].

On to `O=[As](O)(O)c1ccccc1[As](=O)(O)O`, for which the growth was 99.9% in assay [1]; 112% in assay [2]; 121% in assay [3]; 110% in assay [4]; 116% in [5]; 95.9% in assay [6]. Also, the growth is 106% in assay [7], 91.8% in assay [8], 119% in assay [9] and 111% in assay [10].

With `C[C@]12CC[C@@H]3c4ccc(Oc5nc(N6CC6)nc(N6CC6)n5)cc4CC[C@H]3[C@@H]1CCC2=O`, the growth in assay [1] is 31.6%; in assay [2] it was 48.7%; in assay [3], 44.2%; in assay [4] it was 11.7%; in assay [5], -33.8% (active); in assay [6], 104%. In addition, the growth is 31.5% in assay [7], 24.9% in assay [8], 32.4% in assay [9] and 32.5% in assay [10].

Turning to `COc1ccc(NC([Se])=NC23CC4CC(CC(C4)C2)C3)cc1`, the growth is -23% (active) in assay [1]; -32.7% (active) in assay [2]; -0.819% (active) in [4]; -8.63% (active) in assay [5]; -6.73% (active) in assay [6]; -32.6% (active) in assay [7]. Further, the growth in assay [8] is -0.959% (active); in [9], -42.1% (active); in assay [10], -32.1% (active).

For the compound `COC(=O)C1CCC(NC(=O)c2csc([C@@H](C[C@H](C(C)C)N(C)C(=O)[C@@H](NC(=O)[C@H]3CCCCN3C)C(C)C)OC(C)=O)n2)CC1` (stereo partly drawn), the growth in assay [1] was 32%; in assay [2] it was 17%; in assay [4], 7.46% (active); in [5] it was 6.14% (active); in assay [6], 32.2%; in [7], -25% (active). Further, the growth in assay [8] was 15.9%; in assay [9] it was 13%; in assay [10], -71.1% (active).
